The source of these data is PubChem BioAssay (NCI).

This is part of a sample that, as a whole, favours compounds with a hit. Of some 79,000 tested, about 15% had one in any assay. Unmarked numbers belong to inactive results. The source made the active and inactive calls. Rule as the data show it: active = growth inhibition above about 70%; inactive = the rest.

The nature of experiment [1]: NCI Yeast Anticancer Drug Screen. Data for the rad50 strain (AID 155).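 Also: 0% = growth of vehicle-only cultures of the same strain.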 To be noted: S. cerevisiae rad50 strain growth inhibition, hits give high values. The method in brief:
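A DNA repair-deficient yeast mutant serves as the test organism; compound-induced growth inhibition is calculated against vehicle-treated cells.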

Experiment [2] is described as follows: NCI Yeast Anticancer Drug Screen. Data for the mec2-1 strain (AID 157). To be noted: S. cerevisiae mec2-1 strain, hits give high values. The method in brief: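 Compounds were applied to mec2-1 yeast cells. Their growth was then compared with that of vehicle-treated cultures to give growth inhibition.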
The nature of experiment [3]: NCI Yeast Anticancer Drug Screen. Data for the sgs1 mgt1 strain (AID 161).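 Also: 0% = growth of cultures given vehicle only.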 Conditions: S. cerevisiae sgs1 mgt1 strain, hits give high values. The method in brief: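 This yeast growth screen uses a strain with defined DNA-repair lesions; compound-treated growth is compared with vehicle-treated growth.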
The nature of experiment [4]: NCI Yeast Anticancer Drug Screen. Data for the cln2 rad14 strain (AID 165).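 Also: 0% = growth equal to vehicle treated cultures.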 Conditions: S. cerevisiae cln2 rad14 strain, hits give high values. In a few lines:
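Strain: cln2 rad14 yeast, altered in cell cycle control and DNA damage repair. Read-out: growth inhibition vs vehicle.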

The nature of experiment [5]: NCI Yeast Anticancer Drug Screen. Data for the bub3 strain (AID 167). To be noted: S. cerevisiae bub3 mutant strain, hits give high values. In a few lines:
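Inhibition values come from growth of compound-treated mutant yeast normalised to vehicle-treated controls.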

A short description of experiment [6]: NCI Yeast Anticancer Drug Screen. Data for the mlh1 rad18 strain (AID 175). To be noted: S. cerevisiae mlh1 rad18 strain growth inhibition, hits give high values. In a few lines: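 A repair-deficient yeast strain is exposed to test compound, and growth is scored relative to vehicle-treated controls.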
The mark [7] stands for this setting: at 5.0 µM (retest, dose inferred, filed as 0.5).
Where [8] appears, read: at 50.0 µM (retest, dose inferred, filed as 5.0).

For the compound `CCOC(=O)CSc1c(C(=O)OCC)c(=O)n(-c2ccccc2)c(=S)n1-c1ccccc1`, the growth inhibition in experiment [1] (setting [7]) is 60%; in experiment [1] (setting [8]), 90% (active); in experiment [1] (at 50.0 µM), 85.2% (active); in experiment [2] (setting [7]) it was 44%; in experiment [2] (setting [8]), 89% (active); in experiment [2] (at 50.0 µM), 87.2% (active). In addition, the growth inhibition was 75% (active) in experiment [3] (setting [7]); 94% (active) in experiment [3] (setting [8]); 87.8% (active) in experiment [3] (at 50.0 µM); 54% in experiment [4] (setting [7]); 91% (active) in experiment [4] (setting [8]); 80.8% (active) in experiment [4] (at 50.0 µM). Also, the growth inhibition in experiment [5] (setting [7]) is 31%; in experiment [5] (setting [8]) it was 90% (active); in experiment [5] (at 50.0 µM) it was 85.8% (active); in experiment [6] (setting [7]) it was 74% (active); in experiment [6] (setting [8]) it was 89% (active); in experiment [6] (at 50.0 µM), 81.8% (active).
As to `O=C1c2ccccc2-c2ccc(N3C(=O)C4CCCCC4C3=O)cc21` (configuration not stated), the growth inhibition in experiment [1] (setting [7]) was -5%; in experiment [1] (setting [8]), 95% (active); in experiment [1] (at 50.0 µM) it was -31.3%; in experiment [2] (setting [7]), -4%; in experiment [2] (setting [8]), 96% (active); in experiment [2] (at 50.0 µM) it was 5.4%. Further, the growth inhibition in experiment [3] (setting [7]) is -4%; in experiment [3] (setting [8]) it was 96% (active); in experiment [3] (at 50.0 µM), -9.15%; in experiment [4] (setting [7]), -8%; in experiment [4] (setting [8]), 95% (active); in experiment [4] (at 50.0 µM), -36.8%. In addition, the growth inhibition was 41% in experiment [5] (setting [7]); 95% (active) in experiment [5] (setting [8]); 74.9% (active) in experiment [5] (at 50.0 µM); -4% in experiment [6] (setting [7]); 94% (active) in experiment [6] (setting [8]); -26.2% in experiment [6] (at 50.0 µM).
Turning to `Cc1c(C)c(C[P+](CCP(c2ccccc2)c2ccccc2)(c2ccccc2)c2ccccc2)c(C)c(C)c1C[P+](CCP(c1ccccc1)c1ccccc1)(c1ccccc1)c1ccccc1`, the growth inhibition was 18% in experiment [1] (setting [7]); 36% in experiment [1] (setting [8]); 29.8% in experiment [1] (at 50.0 µM); 11% in experiment [2] (setting [7]); 13% in experiment [2] (setting [8]); 16.5% in experiment [2] (at 50.0 µM). The growth inhibition in experiment [3] (setting [7]) is 7%; in experiment [3] (setting [8]), 41%; in experiment [3] (at 50.0 µM), 59.5%; in experiment [4] (setting [7]) it was -14%; in experiment [4] (setting [8]), 2%; in experiment [4] (at 50.0 µM), -1.3%. Moreover, the growth inhibition in experiment [5] (setting [7]) was 14%; in experiment [5] (setting [8]), 21%; in experiment [5] (at 50.0 µM), -5.8%; in experiment [6] (setting [7]) it was 13%; in experiment [6] (setting [8]) it was 33%; in experiment [6] (at 50.0 µM), 35.2%.
Take `O=c1oc(-c2cc([N+](=O)[O-])cc([N+](=O)[O-])c2Cl)nc2ccccc12`: the growth inhibition in experiment [1] (setting [7]) is 29%; in experiment [1] (setting [8]) it was 50%; in experiment [1] (at 50.0 µM), 75.3% (active); in experiment [2] (setting [7]), 8%; in experiment [2] (setting [8]), 22%; in experiment [2] (at 50.0 µM), 63.5%. Also, the growth inhibition in experiment [3] (setting [7]) was 13%; in experiment [3] (setting [8]) it was 47%; in experiment [3] (at 50.0 µM), 83.7% (active); in experiment [4] (setting [7]), 15%; in experiment [4] (setting [8]), 44%; in experiment [4] (at 50.0 µM) it was 61.5%. Also, the growth inhibition in experiment [5] (setting [7]) is 15%; in experiment [5] (setting [8]) it was 58%; in experiment [5] (at 50.0 µM), 82.5% (active); in experiment [6] (setting [7]) it was 1%; in experiment [6] (setting [8]), 57%; in experiment [6] (at 50.0 µM), 86.8% (active).
Regarding `CCOC(=O)c1cnn(-c2ccccc2)c1N`, the growth inhibition is 62% in experiment [1] (setting [7]); 98% (active) in experiment [1] (setting [8]); 88.8% (active) in experiment [1] (at 50.0 µM); 26% in experiment [2] (setting [7]); 99% (active) in experiment [2] (setting [8]); 92.8% (active) in experiment [2] (at 50.0 µM). For the same compound, the growth inhibition is 18% in experiment [3] (setting [7]); 98% (active) in experiment [3] (setting [8]); 89.4% (active) in experiment [3] (at 50.0 µM); 15% in experiment [4] (setting [7]); 97% (active) in experiment [4] (setting [8]); 86.6% (active) in experiment [4] (at 50.0 µM). For the same compound, the growth inhibition in experiment [5] (setting [7]) was 63%; in experiment [5] (setting [8]) it was 98% (active); in experiment [5] (at 50.0 µM), 90.2% (active); in experiment [6] (setting [7]), 23%; in experiment [6] (setting [8]), 98% (active); in experiment [6] (at 50.0 µM), 88.2% (active).
Take `O=C(CC(O)(C(F)(F)Cl)C(F)(F)Cl)CC(O)(C(F)(F)Cl)C(F)(F)Cl`: the growth inhibition was 94% (active) in experiment [1] (setting [7]); 100% (active) in experiment [1] (setting [8]); 99.1% (active) in experiment [1] (at 50.0 µM); 97% (active) in experiment [2] (setting [7]); 100% (active) in experiment [2] (setting [8]); 99.5% (active) in experiment [2] (at 50.0 µM). Besides, the growth inhibition in experiment [3] (setting [7]) is 93% (active); in experiment [3] (setting [8]), 99% (active); in experiment [3] (at 50.0 µM), 99.5% (active); in experiment [4] (setting [7]) it was 95% (active); in experiment [4] (setting [8]), 99% (active); in experiment [4] (at 50.0 µM), 99.3% (active). In addition, the growth inhibition in experiment [5] (setting [7]) is 91% (active); in experiment [5] (setting [8]), 100% (active); in experiment [5] (at 50.0 µM), 99.6% (active); in experiment [6] (setting [7]), 97% (active); in experiment [6] (setting [8]), 100% (active); in experiment [6] (at 50.0 µM) it was 99.2% (active).
With `O=C(O)C1C(Br)(c2ccccc2)C1(Br)c1ccccc1` (configuration not stated), the growth inhibition in experiment [1] (setting [7]) was 47%; in experiment [1] (setting [8]), 90% (active); in experiment [1] (at 50.0 µM), 90.7% (active); in experiment [2] (setting [7]), -1%; in experiment [2] (setting [8]) it was 30%; in experiment [2] (at 50.0 µM), 17.7%. Also, the growth inhibition in experiment [3] (setting [7]) is 9%; in experiment [3] (setting [8]), 70% (active); in experiment [3] (at 50.0 µM), 69%; in experiment [4] (setting [7]), 25%; in experiment [4] (setting [8]) it was 93% (active); in experiment [4] (at 50.0 µM) it was 83.8% (active). Besides, the growth inhibition in experiment [5] (setting [7]) is -3%; in experiment [5] (setting [8]) it was 10%; in experiment [5] (at 50.0 µM), 7.05%; in experiment [6] (setting [7]), -8%; in experiment [6] (setting [8]) it was 55%; in experiment [6] (at 50.0 µM), 59.9%.
In the case of `CO/C(=N\N=C(/c1ccccc1)C(F)(F)F)c1ccncc1`, the growth inhibition in experiment [1] (setting [7]) was 44%; in experiment [1] (setting [8]), 75% (active); in experiment [1] (at 50.0 µM), 45%; in experiment [2] (setting [7]), 0%; in experiment [2] (setting [8]), 58%; in experiment [2] (at 50.0 µM), 62.6%. Besides, the growth inhibition in experiment [3] (setting [7]) was 15%; in experiment [3] (setting [8]), 76% (active); in experiment [3] (at 50.0 µM), 71.8% (active); in experiment [4] (setting [7]), 25%; in experiment [4] (setting [8]), 52%; in experiment [4] (at 50.0 µM), 44.5%. The growth inhibition is 2% in experiment [5] (setting [7]); 79% (active) in experiment [5] (setting [8]); 75.2% (active) in experiment [5] (at 50.0 µM); 0% in experiment [6] (setting [7]); 66% in experiment [6] (setting [8]); 65% in experiment [6] (at 50.0 µM).
Turning to `COc1ccc(/C=C2\CN(C)C/C(=C\c3ccc(OC)cc3)C2=O)cc1`, the growth inhibition is 22% in experiment [1] (setting [7]); 75% (active) in experiment [1] (setting [8]); 14.2% in experiment [1] (at 50.0 µM); 18% in experiment [2] (setting [7]); 79% (active) in experiment [2] (setting [8]); 21.6% in experiment [2] (at 50.0 µM). In addition, the growth inhibition was 3% in experiment [3] (setting [7]); 87% (active) in experiment [3] (setting [8]); 31.9% in experiment [3] (at 50.0 µM); 15% in experiment [4] (setting [7]); 70% (active) in experiment [4] (setting [8]); 38.8% in experiment [4] (at 50.0 µM). Moreover, the growth inhibition was 3% in experiment [5] (setting [7]); 85% (active) in experiment [5] (setting [8]); 30.8% in experiment [5] (at 50.0 µM); 25% in experiment [6] (setting [7]); 87% (active) in experiment [6] (setting [8]); 26.9% in experiment [6] (at 50.0 µM).
